Screening data from PubChem BioAssay.
Pf growth 96h: P. falciparum growth inhibition at 96 hours; Potency, µM (top dose mostly 28.7 µM), for the others: top-dose activity change, negative = inhibition, usual class: inhibitors; P. falciparum luciferase reporter growth, 96 h; 320,000 tested, 6.9% active; further: on the % scale 0 is the no-effect control and ±100 the full control effect
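Compounds incubated with erythrocytes infected by luciferase-expressing P. falciparum (2% hematocrit, 0.05% parasitemia final) for 96 hours, 37 C in 5% CO2. Growth inhibition scored as decreased luciferase luminescence.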
Sm TGR inh: blocks Schistosoma mansoni thioredoxin glutathione reductase; Q962Y6; purified TGR, DTNB reduction, TNB absorbance 405 nm; Potency, µM (titrated, usually from 114 µM), for inactives: top-dose activity change, negative = inhibition, actives largely listed as inhibitors; 360,000 tested, 3% active; AID 485364; further: on the % scale 0 is the no-effect control and ±100 the full control effect; nearly all actives have a fitted effect of over 60% in size
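First, TGR (20 nM dispensed) and NADPH were mixed with compound. Second, a 15 min room-temperature incubation followed. Third, further NADPH and then DTNB were added to start the reaction. Finally, TNB absorbance was monitored kinetically.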
AmpC detergent: AmpC beta-lactamase inhibition with detergent present | 370,000 tested, 0.041% active | AmpC hydrolysis of nitrocefin, absorbance 480 nm, 0.01% Triton | Potency, µM (series often up to 114 µM), for inactives: at the highest dose activity change, negative = inhibition, actives largely listed as inhibitors | AID 485294;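 further: 0% = no-compound wells and -100% = no-enzyme wells; nearly all actives have a fitted effect of over 25% in size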
Target sequence (P00811 whole entry, looked up): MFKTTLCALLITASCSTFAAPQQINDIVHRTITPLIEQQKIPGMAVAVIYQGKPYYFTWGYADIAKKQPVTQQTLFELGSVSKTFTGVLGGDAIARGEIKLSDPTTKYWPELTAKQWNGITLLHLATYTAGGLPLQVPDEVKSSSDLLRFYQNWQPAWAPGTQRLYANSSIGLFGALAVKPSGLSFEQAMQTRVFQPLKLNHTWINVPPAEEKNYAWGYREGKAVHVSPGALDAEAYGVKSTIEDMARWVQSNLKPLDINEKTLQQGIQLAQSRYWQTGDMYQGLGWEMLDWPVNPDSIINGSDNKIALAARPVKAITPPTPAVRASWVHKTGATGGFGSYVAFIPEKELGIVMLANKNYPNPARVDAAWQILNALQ
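20 mM phosphate pH 7.0 + 0.01% (detergent screen) or 0.0001% Triton X-100; 5.3 nM AmpC reagent; cpd preinc 15 min RT; nitrocefin (800 uM stock) to start; A480 q20 s × 4 min; Activity was normalised to no-enzyme and no-compound control wells.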
Pf growth 48h: inhibits P. falciparum growth in the first generation, 48 h. P. falciparum luciferase growth in erythrocytes, 48 h. Potency, µM (titrated, usually from 28.7 µM), for inactives: at the highest dose activity change, negative = inhibition, most hits filed as inhibitors. 310,000 tested, 5.9% active; further: on the % scale 0 is the no-effect control and ±100 the full control effect
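Read-out is firefly luciferase luminescence from an integrated reporter in P. falciparum, so falling signal marks reduced parasite growth. Infected erythrocytes were at 2% hematocrit and 0.1% parasitemia (final) in Albumax-supplemented RPMI 1640.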
SARS PLP yeast: SARS-CoV PLP inhibition in yeast; Potency, µM (doses to about 32.9 µM), for inactives: top-dose activity, positive = growth rescue, most hits filed as activators; S. cerevisiae expressing SARS-CoV PLpro, growth rescue; 330,000 tested, 0.19% active; AID 485353; calls by dose curve; further: 0% is about no effect; nearly all actives have a fitted effect of over 55% in size
AmpC no deterg: blocks E. coli AmpC beta-lactamase in detergent-free assay; P00811; AmpC nitrocefin hydrolysis, absorbance 480 nm, 0.0001% Triton; Potency, µM (titrated, usually from 57.1 µM), inactives show top-dose activity change, negative = inhibition, actives largely listed as inhibitors; 330,000 tested, 0.52% active;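 further: plate controls were no compound for no effect and no enzyme for full effect; nearly all actives have a fitted effect of over 20% in size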
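20 mM phosphate pH 7.0 + 0.01% (detergent screen) or 0.0001% Triton X-100; 5.3 nM AmpC reagent; cpd preinc 15 min RT; nitrocefin (800 uM stock) to start; A480 q20 s × 4 min; Activity was normalised to no-enzyme and no-compound control wells.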
The depositor's hits bear a star; [ ] = dose if it differs, or a comment. Only some compounds are listed: those with a hit (about 12% of all), similar ones and a draw of the others. Unless noted, the call rests on the fitted dose curve; in most records, active means well fitted curve in the direction sought with a large enough effect; inconclusive means small, poorly fitted or top-dose-only effect, or another doubt; inactive means no such curve, though single readings can be large; an effect the other way counts as inactive or inconclusive. Potency means the concentration at half of the fitted maximal effect.

Screening CC(C(=O)Nc1cc([N+](=O)[O-])ccc1Cl)N1CCN(c2ccccc2O)CC1 (stereo not drawn) returned Pf growth 96h inconclusive, Sm TGR inh -12%, AmpC detergent -13%, Pf growth 48h 6.6µM*, SARS PLP yeast -8% and AmpC no deterg 4%.
Screening Cc1ccc(NC(=O)c2nc(S(=O)(=O)Cc3ccc(F)cc3)ncc2Cl)cc1C returned Sm TGR inh inconclusive and AmpC detergent 4%.
For CCOc1nc(S(=O)(=O)c2ccc(C)cc2)c(Cl)s1 the results were Pf growth 96h 0%[5.75 µM], Sm TGR inh -7%, AmpC detergent -11%, Pf growth 48h 0%, SARS PLP yeast 9% and AmpC no deterg -20%.
Screening Cc1noc(C)c1S(=O)(=O)N1CCCC(C(=O)NCc2ccccc2Cl)C1 (stereo not drawn) returned Pf growth 96h 5.9µM*, Sm TGR inh 3%, AmpC detergent -1%, Pf growth 48h 1%, SARS PLP yeast -20% and AmpC no deterg -16%.
CCOCc1c(C(=O)Nc2ccccc2N2CCN(C)CC2)oc2ccccc12 was read as Pf growth 96h 13µM*, Sm TGR inh -1%, AmpC detergent -14%, Pf growth 48h inconclusive, SARS PLP yeast -8% and AmpC no deterg 173%.
`CCc1ccccc1NC(=O)c1cc(C)no1` gave Pf growth 96h 16%, Sm TGR inh 7%, AmpC detergent 2%, Pf growth 48h -21%, SARS PLP yeast 0% and AmpC no deterg -9%.
Screening CCOC(=O)N1CCN(C(=O)CSc2nnc(-c3cc(OC)cc(OC)c3)o2)CC1 returned Pf growth 96h inconclusive, Sm TGR inh -5%, AmpC detergent 0%, Pf growth 48h -4%, SARS PLP yeast 0% and AmpC no deterg 1%.
For COCCn1c(-c2ccc(-c3ccc([N+](=O)[O-])cc3Br)o2)nc2c1c(=O)[nH]c(=O)n2CC(C)C the results were Pf growth 96h 0%, Sm TGR inh 45µM*, AmpC detergent -1%, Pf growth 48h 0%, SARS PLP yeast 1% and AmpC no deterg -43%[11.4 µM].
`CN(c1ccccc1)S(=O)(=O)c1cccc(C(=O)Nc2cccc(C(=O)NC3CC3)c2)c1` gave Pf growth 96h 6.6µM*, Sm TGR inh -3%, AmpC detergent 0%, Pf growth 48h 5.2µM*, SARS PLP yeast -1% and AmpC no deterg -29%.
Screening CN(C)c1ccc(/C=C/C(O)=C2/C(=O)N(C)C3(C)CC2c2ccccc2O3)cc1 (stereo not drawn) returned Pf growth 96h inconclusive, Sm TGR inh inconclusive, AmpC detergent -10%, Pf growth 48h inconclusive, SARS PLP yeast -4% and AmpC no deterg -15%.
Screening C=CCn1c(SCC(=O)N2CCCC2)nc2cc(C(=O)NCC3CCCO3)ccc2c1=O (stereo not drawn) returned Pf growth 96h inconclusive, Sm TGR inh 0%, AmpC detergent inconclusive, Pf growth 48h -14%, SARS PLP yeast 4% and AmpC no deterg -12%.
For CC(C)(C)OC(=O)N1CCC[C@H]1c1nnc(SCc2cccc(Cl)c2)o1 the results were Pf growth 96h -11%, Sm TGR inh 5%, AmpC detergent -4%, Pf growth 48h -22%, SARS PLP yeast 0% and AmpC no deterg 100%.
`CC(C)NCC(O)COc1cccc2ccccc12` (stereo not drawn) gave Pf growth 96h inconclusive, Sm TGR inh 6%, AmpC detergent 2%, Pf growth 48h 10µM*, SARS PLP yeast 0% and AmpC no deterg -5%.
CCN(C(=O)CN1C(=O)NC(c2ccccc2)(c2ccc(C)c(C)c2)C1=O)C1CCCCC1 (stereo not drawn) was read as Pf growth 96h 3.3µM*, Sm TGR inh 6%, AmpC detergent 7%, Pf growth 48h 6.6µM*, SARS PLP yeast 1% and AmpC no deterg 18%.
COc1ccc(CCNC(=O)c2cn(C)c3ccc(S(=O)(=O)N4CCOCC4)cc3c2=O)cc1OC was read as Pf growth 96h 11%, Sm TGR inh 1%, AmpC detergent 10%, Pf growth 48h 13µM*, SARS PLP yeast 1% and AmpC no deterg 186%.
`COc1ccc(C)cc1NC(=O)c1ccc(NS(=O)(=O)c2cccs2)cc1` gave Pf growth 96h inconclusive, Sm TGR inh -8%, AmpC detergent -9%, Pf growth 48h inconclusive, SARS PLP yeast 1% and AmpC no deterg -40%.
`COc1ccc(N(CC(=O)N2CCN(c3cc(C)ccc3C)CC2)S(=O)(=O)c2c(C)noc2C)cc1` gave Pf growth 96h 13µM*, Sm TGR inh 4%, AmpC detergent -10%, Pf growth 48h 9.3µM*, SARS PLP yeast -3% and AmpC no deterg -10%.
Screening O=C(CCC1N=C2c3ccccc3N=C(SCc3ccc(F)cc3)N2C1=O)NCCc1ccccc1 (stereo not drawn) returned Sm TGR inh 1% and AmpC detergent 8%.
Screening O=C1NC(=O)N(Cc2ccco2)C(=O)/C1=C/c1ccc(-c2cccc([N+](=O)[O-])c2)o1 returned Pf growth 96h 21%, Sm TGR inh 40µM*, AmpC detergent inconclusive, Pf growth 48h -2%, SARS PLP yeast -14% and AmpC no deterg 35µM*.
O=C(C[n+]1ccccc1)N/N=C/c1c(F)cccc1Cl was read as Pf growth 96h 41%, Sm TGR inh 13%, AmpC detergent -1%, Pf growth 48h 18%, SARS PLP yeast -4% and AmpC no deterg -17%.
For CCSc1nnc(-c2ccncc2)o1 the results were Pf growth 96h 75%, Sm TGR inh 6%, AmpC detergent inconclusive, Pf growth 48h 11%, SARS PLP yeast 3% and AmpC no deterg -8%.
For CCOc1ccc(C(=O)C(CN2CCOCC2)c2ccccc2)cc1 (stereo not drawn) the results were Pf growth 96h inconclusive, Sm TGR inh -5%, AmpC detergent inconclusive, Pf growth 48h inconclusive, SARS PLP yeast -115% and AmpC no deterg 49%.
`O=C(NC1CC(=O)N(c2cccc(F)c2)C1)c1ccc(S(=O)(=O)N2CCCC2)cc1` (stereo not drawn) gave Sm TGR inh -5% and AmpC detergent 0%.
Screening CC(c1ccccc1)n1c(SCC(=O)N2CC(=O)Nc3ccccc32)nc2ccccc2c1=O (stereo not drawn) returned Pf growth 96h 5.2µM*, Sm TGR inh -1%, AmpC detergent 5%, Pf growth 48h 13µM*, SARS PLP yeast 2% and AmpC no deterg -10%.
`CC(Sc1ccsc1[N+](=O)[O-])C(=O)NCc1ccco1` (stereo not drawn) gave Pf growth 96h -14%, Sm TGR inh 22µM*, AmpC detergent 7%, Pf growth 48h -9%, SARS PLP yeast 2% and AmpC no deterg -39%.
Screening COc1ccc(N(CC(=O)NCc2ccccc2)C(=O)CCC(=O)Nc2cc(C)ccn2)c(OC)c1 returned Pf growth 96h 0.47µM*, Sm TGR inh 2%, AmpC detergent 1%, Pf growth 48h 1.7µM*, SARS PLP yeast -1% and AmpC no deterg 71%.
